“And” between values parts separate entries of the source, which are not always exact repeats. Equal values may be shown once. Inconclusive results are not listed. The source made the active and inactive calls. The calls were made as follows: active = hit-call score of the fitted dose curve at least 0.9, where 1 is the maximum; inconclusive = response in the unintended direction; inactive = score below 0.9.
These compounds were tested against Peroxisome proliferator-activated receptor gamma (Homo sapiens) (UniProt P37231) (assay: ATG_hPPARg_XSP2: Attagene TRANS-FACTORIAL Multi-Species (XSP2) HepG2 Assay for human Peroxisome Proliferator-activated Receptor gamma (PPARg) (AID 2283829);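 also: actives raise reporter mRNA above DMSO so AC50 reflects PPARg activation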).
Peroxisome proliferator-activated receptor gamma (Homo sapiens), sequence (P37231 whole entry, looked up): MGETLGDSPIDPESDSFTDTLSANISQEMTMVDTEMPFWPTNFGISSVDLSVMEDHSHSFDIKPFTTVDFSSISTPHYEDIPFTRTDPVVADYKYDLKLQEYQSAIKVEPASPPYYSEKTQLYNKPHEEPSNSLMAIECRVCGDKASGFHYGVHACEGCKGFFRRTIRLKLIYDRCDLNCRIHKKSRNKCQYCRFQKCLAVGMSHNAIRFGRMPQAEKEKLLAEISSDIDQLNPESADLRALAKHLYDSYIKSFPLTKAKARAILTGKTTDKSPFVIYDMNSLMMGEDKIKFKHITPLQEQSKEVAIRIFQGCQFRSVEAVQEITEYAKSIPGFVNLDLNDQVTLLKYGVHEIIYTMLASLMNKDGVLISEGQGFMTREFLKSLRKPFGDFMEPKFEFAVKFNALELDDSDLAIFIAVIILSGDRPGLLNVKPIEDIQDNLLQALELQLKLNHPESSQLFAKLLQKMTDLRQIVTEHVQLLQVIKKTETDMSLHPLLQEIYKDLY
Method: ATG_XSP2_multi-species_TRANS is a cell-based, multiplexed assay created by modifying the existing Attagene TRANS-FACTORIAL system to include a panel of nuclear receptors from some or all the following species: human (Homo sapiens), mouse (Mus musculus), frog (Xenopus laevis), zebrafish (Danio rerio), chicken (Gallus gallus), and turtle (Chrysemys picta). The ECOTOX-FACTORIAL format uses HepG2, a human liver cell line, with measurements taken at 24 hours after chemical dosing in a 24-well plate. Xsp2 included 3 nM 6-alpha-fluorotestosterone and 1.5 nM norgestrel to stimulate the androgen receptor.ATG_hPPARg_XSP2 is one of 29 assay components measured or calculated from the ATG_XSP2_multi-species_TRANS assay. It is designed to make measurements of mRNA induction, a form of inducible reporter, as detected with fluorescence intensity signals by Reverse transcription polymerase chain reaction (RT-PCR) and Capillary electrophoresis technology.The assay endpoint ATG_hPPARg_XSP2 was analyzed in the positive analysis fitting direction relative to DMSO as the negative control and baseline of activity. Using a type of inducible reporter, measures of mRNA for gain-of-signal activity can be used to understand the reporter gene at the transcription factor-level as they relate to the gene PPARg. Furthermore, this assay endpoint can be referred to as a primary readout, because this assay has produced multiple assay endpoints where this one serves a reporter gene function. To generalize the intended target to other relatable targets, this assay endpoint is annotated to the nuclear receptor intended target family, where the subfamily is non-steroidal.
Human liver HepG2 cells are transiently transfected with multiple reporter transcription units (MRTUs) in 6-well plates using FuGene 6 reagent (Roche; 3 ml FuGene/1 mg DNA). The MRTU constructs are regulated by a cis-regulating element (promoter). […] A major difference between the CIS and TRANS system is that in CIS activities of endogenous TFs are measured, whereas the TRANS assay evaluates changes in activities of exogenous, chimeric NR-Gal4 proteins. […] At the end of 24 hour incubation, total RNA was isolated using TriZol reagent (Invitrogen). The isolated RNA is then reverse-transcribed using oligo(dT) primer and Mo-MLV reverse transcriptase (Invitrogen) with DNAse I (Ambion) treatment for 30 min. The one-tenth of the produced cDNA was amplified by PCR using Taq DNA polymerase (Invitrogen) and two reporter sequence-specific primers. The PCR products were fluorescently labeled by primer extension with 6-arboxyfluorescein (6-FAM) 5'-labeled reporter sequence-specific primer (2 min at 95 C, 20 s at 68 C and 10 min at 72 C) and these products were digested with 5U of HpaI (New England Biolabs) for 2h at 37 C. The fragments were purified using Qiaquick PCR columns (Qiagen), analyzed on an ABI 3130xL genetic analyzer (Applied Biosystems) with peak positions identified by using a set of X-rhodamine (ROX)-labeled MapMarker1000 molecular weight standards (BioVentures). The raw capillary electrophoresis data was processed using Attagraph software (Attagene).

SMILES	outcome	AC50
Cc1c(COC(=O)[C@@H]2[C@H](/C=C(\Cl)C(F)(F)F)C2(C)C)cccc1-c1ccccc1	inactive	
COP(=S)(OC)Oc1ccc([N+](=O)[O-])c(C)c1		55.8 µM (active)
CC1(C)C(C=C(Cl)Cl)C1C(=O)OC(C#N)c1cccc(Oc2ccccc2)c1 (stereo not given)		14.2 µM (active)
CSC(=O)c1c(C(F)F)nc(C(F)(F)F)c(C(=O)SC)c1CC(C)C		6.53 µM (active)
C=C(C)CN(CC)c1c([N+](=O)[O-])cc(C(F)(F)F)cc1[N+](=O)[O-]		41 µM (active) and 23 µM (active)
COP(=S)(OC)SCn1nnc2ccccc2c1=O		93.7 µM (active) and 23.2 µM (active)
CCN(CC)C(=O)C(C)Oc1cccc2ccccc12 (stereo not given)		39.8 µM (active)
CC(C)NC(=O)N1CC(=O)N(c2cc(Cl)cc(Cl)c2)C1=O		33.2 µM (active)
CC1(C)CCC(=Cc2ccc(Cl)cc2)C1(O)Cn1cncn1 (stereo not given)	inactive	
N#Cc1c[nH]cc1-c1cccc2c1OC(F)(F)O2		14 µM (active) and 21.7 µM (active)

From PubChem BioAssay (EPA / NIEHS)
